Results on 16 compounds are retold here after the supplement of paper PMC10037445.

For test [1], the system named is RAW-Dual. The test is described as follows: NF-kB SEAP reporter activity, fold change vs agonist alone; higher = enhanced NF-kB activity. Put shortly:
(§1)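 RAW-Dual macrophages (50,000 cells/well in DMEM, 384-well plates) received 50 nL of library stock by pin tool, then a PRR agonist 1 h later, and were kept at 37 °C, 5% CO2. After 20 hours, supernatant was read for IRF by QuantiLuc luminescence and for NF-κB by QuantiBlue absorbance at 620 nm. Reporter activity is fold change over agonist-alone wells. Cytotoxic wells had IncuCyte confluency below 70% of agonist controls in both mask sets.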

For test [2], the system named is RAW-Dual. The test is described as follows: NF-kB SEAP reporter activity, fold change vs agonist alone; cytotoxicity flag (confluency mask): not cytotoxic; higher = enhanced NF-kB activity. The method in brief: as §1
Test [3] has as its system RAW-Dual. The test is described as follows: NF-kB SEAP reporter activity, fold change vs agonist alone; cytotoxicity flag (confluency mask): cytotoxic (confluency <70% of control); higher = enhanced NF-kB activity. The method in brief: as §1
[4] abbreviates: library stock concentration (final ~1000-fold dilution): 10 mM, cytotoxicity flag (confluency mask): not cytotoxic, agonist: Imiquimod (TLR7) […].
Where [5] appears, read: library stock concentration (final ~1000-fold dilution): 10 mM, cytotoxicity flag (confluency mask): not cytotoxic, agonist: MPLA (TLR4) […].
[6] abbreviates: agonist: ODN 1826 (TLR9) 0.5 ug/mL.
The mark [7] stands for this setting: agonist: Pam2CSK4 (TLR2/6) 0.1 ug/mL.
[8] abbreviates: agonist: Pam3CSK4 (TLR2/1) 0.1 ug/mL.
Setting [9] is: library stock concentration (final ~1000-fold dilution): 10 mM, cytotoxicity flag (confluency mask): cytotoxic (confluency <70% of control), agonist: Imiquimod (TLR7) […].
Setting [10] is: library stock concentration (final ~1000-fold dilution): 10 mM, cytotoxicity flag (confluency mask): cytotoxic (confluency <70% of control), agonist: MPLA (TLR4) […].

SMILES strings stand for the structures. Whole data set: some 2,900 compounds, median “NF-kB SEAP reporter activity, fold change vs agonist alone” near 0.99, cut for the highest 2% near 2.6. Shown is part of a subset that was picked to be rich in the highest values.

In the case of `Nc1nc(-c2ccco2)c2cnn(Cc3ccccc3F)c2n1`, the “NF-kB SEAP reporter activity” value in the test with RAW-Dual [1] (setting [4]) was determined as 1.05; in the test on RAW-Dual [1] (setting [5]) it was 1.22.
As for `Nc1nc(-c2ccco2)c2cnn(Cc3ccccc3F)c2n1` (library stock concentration (final ~1000-fold dilution): 10 mM), the “NF-kB SEAP reporter activity” value came to 1.11 in the test with RAW-Dual [2] (agonist: LPS (TLR4) 0.1 ug/mL), 1.1 with RAW-Dual [2] (setting [6]), 1.03 in the test with RAW-Dual [2] (setting [7]) and 1.08 with RAW-Dual [2] (setting [8]).
`NS(=O)(=O)c1ccc(NC(=S)N2CCN(C/C=C/c3ccccc3)CC2)cc1` (library stock concentration (final ~1000-fold dilution): 10 mM): the “NF-kB SEAP reporter activity” value was 1.42 in the test with RAW-Dual [2] (agonist: LPS (TLR4) 0.1 ug/mL), 1.17 with RAW-Dual [2] (setting [6]), 0.787 with RAW-Dual [2] (setting [7]) and 0.825 with RAW-Dual [2] (setting [8]).
As for `NS(=O)(=O)c1ccc(NC(=S)N2CCN(C/C=C/c3ccccc3)CC2)cc1`, the “NF-kB SEAP reporter activity” value in the test on RAW-Dual [1] (setting [4]) was found to be 1.02; in the test on RAW-Dual [1] (setting [5]), 1.1.
Regarding `Cl.OCCNCc1ccc(OCc2ccc(F)cc2)c(OCc2ccc(F)cc2)c1` (library stock concentration (final ~1000-fold dilution): 10 mM), the “NF-kB SEAP reporter activity” value in the test on RAW-Dual [3] (agonist: LPS (TLR4) 0.1 ug/mL) was 0.702; with RAW-Dual [3] (setting [6]), 0.629; with RAW-Dual [3] (setting [7]), 0.301; in the test on RAW-Dual [3] (setting [8]), 0.354.
Consider `Cl.OCCNCc1ccc(OCc2ccc(F)cc2)c(OCc2ccc(F)cc2)c1`, for which the results for the “NF-kB SEAP reporter activity” value in the test with RAW-Dual [1] (setting [9]) and in the test on RAW-Dual [1] (setting [10]) were 1.41 and 1.5, respectively.
With `Cl.N=C(N)NCCCCC(N)C(=O)O` (configuration not stated) (library stock concentration (final ~1000-fold dilution): 10 mM water), the “NF-kB SEAP reporter activity” value in the test on RAW-Dual [2] (agonist: LPS (TLR4) 0.1 ug/mL) turned out to be 1.17; in the test with RAW-Dual [2] (setting [6]), 1.12; in the test on RAW-Dual [2] (setting [7]) it was 1.21; with RAW-Dual [2] (setting [8]), 0.923.
`Cl.N=C(N)NCCCCC(N)C(=O)O` (configuration not stated): in the test with RAW-Dual [1] (library stock concentration (final ~1000-fold dilution): 10 mM water, cytotoxicity flag (confluency mask): not cytotoxic, agonist: MPLA (TLR4) […]), the “NF-kB SEAP reporter activity” value was 1.08.
In the case of `CCCCNc1ncc2c(-c3ccc(CN4CCN(C)CC4)cc3)cn(C3CCC(O)CC3)c2n1.Cl` (configuration not stated) (library stock concentration (final ~1000-fold dilution): 10 mM), the “NF-kB SEAP reporter activity” value turned out to be 0.236 in the test with RAW-Dual [3] (agonist: LPS (TLR4) 0.1 ug/mL), 0.351 in the test on RAW-Dual [3] (setting [6]), 0.128 with RAW-Dual [3] (setting [7]) and 0.192 in the test with RAW-Dual [3] (setting [8]).
`CCCCNc1ncc2c(-c3ccc(CN4CCN(C)CC4)cc3)cn(C3CCC(O)CC3)c2n1.Cl` (configuration not stated): the “NF-kB SEAP reporter activity” value stood at 0.547 with RAW-Dual [1] (setting [9]) and 0.322 in the test on RAW-Dual [1] (setting [10]).
As to `CN(C)C(=O)Nc1cccc(-c2ccc(N(C)C)cc2)c1` (library stock concentration (final ~1000-fold dilution): 10 mM), the “NF-kB SEAP reporter activity” value with RAW-Dual [2] (agonist: LPS (TLR4) 0.1 ug/mL) is 1.52; with RAW-Dual [2] (setting [6]) it was 1.08; with RAW-Dual [2] (setting [7]) it was 0.914; in the test on RAW-Dual [2] (setting [8]), 1.01.
For `CCn1cc(-c2ccnc3[nH]c(-c4cccc(CN(C)C)c4)cc23)c(-c2ccc(NC(=O)N(C)C)cc2)n1` (library stock concentration (final ~1000-fold dilution): 10 mM), the “NF-kB SEAP reporter activity” value with RAW-Dual [2] (agonist: LPS (TLR4) 0.1 ug/mL) amounted to 6.43; with RAW-Dual [2] (setting [6]), 0.432; in the test with RAW-Dual [2] (setting [7]), 1.83; in the test with RAW-Dual [2] (setting [8]), 3.76.
As for `CCn1cc(-c2ccnc3[nH]c(-c4cccc(CN(C)C)c4)cc23)c(-c2ccc(NC(=O)N(C)C)cc2)n1`, the “NF-kB SEAP reporter activity” value in the test on RAW-Dual [1] (setting [4]) was 3.13; with RAW-Dual [1] (setting [5]) it was 2.67.
Consider `CN(C)C(=O)Nc1cccc(-c2ccc(N(C)C)cc2)c1`, for which the “NF-kB SEAP reporter activity” value in the test with RAW-Dual [1] (setting [4]) was 0.998; in the test on RAW-Dual [1] (setting [5]) it was 0.985.
For the compound `CS(=O)(=O)O.O=C(Nc1cccc(Cl)c1)Nc1ncc(CCNc2ncnc3ccsc23)s1` (library stock concentration (final ~1000-fold dilution): 10 mM), the “NF-kB SEAP reporter activity” value was 1 with RAW-Dual [3] (agonist: LPS (TLR4) 0.1 ug/mL), 0.54 in the test with RAW-Dual [3] (setting [6]), 0.153 in the test with RAW-Dual [3] (setting [7]) and 0.292 with RAW-Dual [3] (setting [8]).
As to `CS(=O)(=O)O.O=C(Nc1cccc(Cl)c1)Nc1ncc(CCNc2ncnc3ccsc23)s1`, the “NF-kB SEAP reporter activity” value in the test with RAW-Dual [1] (setting [9]) is 0.503; in the test on RAW-Dual [1] (setting [10]) it was 0.512.
